Data taken from the supplement of paper PMC10849652.
The full data set covers some 7,900 targets. This sample favours those with a hit. About 0.6% of all pairs of compound and target were hits. A number with no mark means an inactive call.

Each target was assayed with Cc1ccc(-n2nc(C(C)(C)C)cc2NC(=O)Nc2ccc(OCCN3CCOCC3)c3ccccc23)cc1 [doramapimod] (assay: log2 fold change, soluble protein after heating vs DMSO (PISA); higher = thermal stabilisation; K562 cells, 10 uM, 30 min; active = over 0.2 and 3.5 SD of the protein, either way, in both replicates (recomputed)).
Outline: (§1)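 Soluble protein was quantified by TMTpro 16plex LC-MS/MS after channel sums were equalised. It was obtained as the supernatant after 21,000xg for 90 min from pooled aliquots of K562 cells (2×10^6 cells/mL, 10 μM compound, 30 min) heated for 3 min across 48°C-58°C and extracted in PBS with 0.5% NP-40 at 4°C. Thermal stability values are relative to control samples and come from duplicates. They are given as log2 fold changes.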

UniProt Q13057, sequence (Q13057 whole entry, looked up): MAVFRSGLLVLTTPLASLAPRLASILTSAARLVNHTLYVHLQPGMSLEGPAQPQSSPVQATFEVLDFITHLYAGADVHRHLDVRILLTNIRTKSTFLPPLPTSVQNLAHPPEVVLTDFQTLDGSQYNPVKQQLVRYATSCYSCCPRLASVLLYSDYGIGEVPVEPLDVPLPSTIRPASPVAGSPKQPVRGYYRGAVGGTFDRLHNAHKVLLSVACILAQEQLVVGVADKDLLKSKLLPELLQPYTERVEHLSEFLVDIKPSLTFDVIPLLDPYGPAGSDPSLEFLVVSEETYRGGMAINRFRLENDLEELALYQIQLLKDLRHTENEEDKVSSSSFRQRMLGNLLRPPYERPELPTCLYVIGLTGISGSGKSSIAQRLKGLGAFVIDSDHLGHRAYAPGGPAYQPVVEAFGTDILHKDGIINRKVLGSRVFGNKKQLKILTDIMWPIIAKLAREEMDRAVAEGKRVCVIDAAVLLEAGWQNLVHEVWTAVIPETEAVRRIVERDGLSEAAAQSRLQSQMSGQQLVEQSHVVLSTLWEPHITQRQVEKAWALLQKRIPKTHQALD
UniProt Q9BT78, sequence (Q9BT78 whole entry, looked up): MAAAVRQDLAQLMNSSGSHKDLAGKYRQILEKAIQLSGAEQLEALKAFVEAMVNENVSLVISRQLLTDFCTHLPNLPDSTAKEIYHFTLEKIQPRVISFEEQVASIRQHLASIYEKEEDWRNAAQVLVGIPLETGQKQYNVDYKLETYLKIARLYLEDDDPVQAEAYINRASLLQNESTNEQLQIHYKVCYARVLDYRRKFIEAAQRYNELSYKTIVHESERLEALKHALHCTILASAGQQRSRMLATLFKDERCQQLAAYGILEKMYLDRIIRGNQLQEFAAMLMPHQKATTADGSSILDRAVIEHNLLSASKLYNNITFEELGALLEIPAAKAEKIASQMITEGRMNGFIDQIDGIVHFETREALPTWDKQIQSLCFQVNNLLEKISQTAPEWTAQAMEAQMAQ
UniProt Q96G23, sequence (Q96G23 whole entry, looked up): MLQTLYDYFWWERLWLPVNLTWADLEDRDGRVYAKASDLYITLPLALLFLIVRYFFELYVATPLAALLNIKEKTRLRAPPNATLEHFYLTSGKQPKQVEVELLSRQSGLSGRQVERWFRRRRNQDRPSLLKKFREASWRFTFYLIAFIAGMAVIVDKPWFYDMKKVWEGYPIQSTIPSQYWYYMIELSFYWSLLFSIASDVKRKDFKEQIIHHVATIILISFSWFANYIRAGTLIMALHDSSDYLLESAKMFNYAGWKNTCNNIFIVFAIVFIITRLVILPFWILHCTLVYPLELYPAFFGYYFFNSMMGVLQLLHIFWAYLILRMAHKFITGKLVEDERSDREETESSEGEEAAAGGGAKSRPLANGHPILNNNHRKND
UniProt O14578, sequence (O14578 whole entry, looked up): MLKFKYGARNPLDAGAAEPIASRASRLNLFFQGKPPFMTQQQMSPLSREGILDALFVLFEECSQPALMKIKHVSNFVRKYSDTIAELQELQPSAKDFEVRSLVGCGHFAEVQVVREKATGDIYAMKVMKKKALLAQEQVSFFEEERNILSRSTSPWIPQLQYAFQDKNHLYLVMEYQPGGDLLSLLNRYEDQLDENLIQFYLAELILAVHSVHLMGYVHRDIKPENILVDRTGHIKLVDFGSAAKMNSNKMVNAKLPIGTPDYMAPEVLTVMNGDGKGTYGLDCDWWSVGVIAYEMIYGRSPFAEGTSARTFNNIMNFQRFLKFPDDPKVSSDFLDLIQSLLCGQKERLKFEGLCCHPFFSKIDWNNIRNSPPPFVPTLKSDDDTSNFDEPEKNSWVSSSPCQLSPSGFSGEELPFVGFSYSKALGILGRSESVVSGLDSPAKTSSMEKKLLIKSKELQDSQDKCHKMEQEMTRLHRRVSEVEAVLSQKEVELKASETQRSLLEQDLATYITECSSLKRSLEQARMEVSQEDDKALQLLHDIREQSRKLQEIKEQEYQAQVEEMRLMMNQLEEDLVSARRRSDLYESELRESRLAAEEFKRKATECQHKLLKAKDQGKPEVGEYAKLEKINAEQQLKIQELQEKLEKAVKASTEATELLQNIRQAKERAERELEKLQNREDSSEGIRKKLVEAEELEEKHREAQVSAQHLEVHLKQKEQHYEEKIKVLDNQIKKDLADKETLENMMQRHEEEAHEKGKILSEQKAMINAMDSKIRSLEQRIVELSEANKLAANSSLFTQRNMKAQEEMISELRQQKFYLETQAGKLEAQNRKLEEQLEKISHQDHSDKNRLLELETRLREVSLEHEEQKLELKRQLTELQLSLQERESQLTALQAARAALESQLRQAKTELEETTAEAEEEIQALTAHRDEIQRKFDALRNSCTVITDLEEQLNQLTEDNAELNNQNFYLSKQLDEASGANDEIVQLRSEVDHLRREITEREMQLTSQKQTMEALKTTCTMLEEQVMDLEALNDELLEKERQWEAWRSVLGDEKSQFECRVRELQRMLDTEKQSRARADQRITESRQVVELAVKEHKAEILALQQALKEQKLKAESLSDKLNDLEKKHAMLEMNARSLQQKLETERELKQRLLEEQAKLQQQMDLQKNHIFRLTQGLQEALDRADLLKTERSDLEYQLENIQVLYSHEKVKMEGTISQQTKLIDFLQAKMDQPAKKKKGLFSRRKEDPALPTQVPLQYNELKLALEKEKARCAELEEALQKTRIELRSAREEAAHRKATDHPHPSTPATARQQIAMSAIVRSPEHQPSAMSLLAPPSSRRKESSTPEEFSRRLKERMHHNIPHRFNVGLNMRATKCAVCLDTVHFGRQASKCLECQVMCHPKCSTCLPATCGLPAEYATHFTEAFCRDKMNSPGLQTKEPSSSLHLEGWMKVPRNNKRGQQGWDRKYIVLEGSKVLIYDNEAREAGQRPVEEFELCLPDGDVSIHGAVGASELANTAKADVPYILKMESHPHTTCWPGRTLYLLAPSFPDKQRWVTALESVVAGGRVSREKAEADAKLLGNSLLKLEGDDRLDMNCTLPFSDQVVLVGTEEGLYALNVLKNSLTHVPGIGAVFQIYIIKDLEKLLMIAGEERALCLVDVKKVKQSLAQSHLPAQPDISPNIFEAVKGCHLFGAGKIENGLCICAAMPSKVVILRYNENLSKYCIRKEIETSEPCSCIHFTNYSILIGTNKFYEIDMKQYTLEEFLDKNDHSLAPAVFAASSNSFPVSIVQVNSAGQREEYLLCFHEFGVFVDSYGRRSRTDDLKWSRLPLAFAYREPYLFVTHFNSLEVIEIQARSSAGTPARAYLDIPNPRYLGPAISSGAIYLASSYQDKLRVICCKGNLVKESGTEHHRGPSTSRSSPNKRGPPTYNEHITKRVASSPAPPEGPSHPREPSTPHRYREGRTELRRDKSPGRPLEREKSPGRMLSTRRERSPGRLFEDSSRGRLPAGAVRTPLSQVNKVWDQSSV
UniProt P19397, sequence (P19397 whole entry, looked up): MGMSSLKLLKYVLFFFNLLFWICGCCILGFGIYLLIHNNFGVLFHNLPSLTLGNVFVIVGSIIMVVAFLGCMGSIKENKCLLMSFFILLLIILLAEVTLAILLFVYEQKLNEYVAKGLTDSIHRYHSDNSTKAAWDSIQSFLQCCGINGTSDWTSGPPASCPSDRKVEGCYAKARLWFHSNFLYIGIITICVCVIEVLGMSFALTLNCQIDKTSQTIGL
UniProt P50416, sequence (P50416 whole entry, looked up): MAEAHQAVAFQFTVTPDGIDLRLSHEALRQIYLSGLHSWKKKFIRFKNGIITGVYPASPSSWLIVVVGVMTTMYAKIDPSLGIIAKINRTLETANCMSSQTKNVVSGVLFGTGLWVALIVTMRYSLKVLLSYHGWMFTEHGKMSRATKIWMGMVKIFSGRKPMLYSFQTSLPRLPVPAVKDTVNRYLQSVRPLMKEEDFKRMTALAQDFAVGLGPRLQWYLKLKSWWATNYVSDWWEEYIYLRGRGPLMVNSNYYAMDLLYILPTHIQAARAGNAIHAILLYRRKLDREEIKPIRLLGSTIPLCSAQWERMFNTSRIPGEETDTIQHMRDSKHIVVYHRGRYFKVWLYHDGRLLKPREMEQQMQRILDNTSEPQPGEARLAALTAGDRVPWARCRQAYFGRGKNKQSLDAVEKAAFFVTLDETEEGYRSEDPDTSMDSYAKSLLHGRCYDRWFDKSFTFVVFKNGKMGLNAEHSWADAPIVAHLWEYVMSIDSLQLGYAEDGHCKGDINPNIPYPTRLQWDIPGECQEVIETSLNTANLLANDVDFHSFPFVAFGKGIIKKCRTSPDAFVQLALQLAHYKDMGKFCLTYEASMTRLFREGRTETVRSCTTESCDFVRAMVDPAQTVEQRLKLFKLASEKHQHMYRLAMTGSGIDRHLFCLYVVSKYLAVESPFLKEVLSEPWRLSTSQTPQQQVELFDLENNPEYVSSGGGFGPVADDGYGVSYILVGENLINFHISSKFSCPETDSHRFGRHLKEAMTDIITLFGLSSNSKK
UniProt Q8IUI8, sequence (Q8IUI8 whole entry, looked up): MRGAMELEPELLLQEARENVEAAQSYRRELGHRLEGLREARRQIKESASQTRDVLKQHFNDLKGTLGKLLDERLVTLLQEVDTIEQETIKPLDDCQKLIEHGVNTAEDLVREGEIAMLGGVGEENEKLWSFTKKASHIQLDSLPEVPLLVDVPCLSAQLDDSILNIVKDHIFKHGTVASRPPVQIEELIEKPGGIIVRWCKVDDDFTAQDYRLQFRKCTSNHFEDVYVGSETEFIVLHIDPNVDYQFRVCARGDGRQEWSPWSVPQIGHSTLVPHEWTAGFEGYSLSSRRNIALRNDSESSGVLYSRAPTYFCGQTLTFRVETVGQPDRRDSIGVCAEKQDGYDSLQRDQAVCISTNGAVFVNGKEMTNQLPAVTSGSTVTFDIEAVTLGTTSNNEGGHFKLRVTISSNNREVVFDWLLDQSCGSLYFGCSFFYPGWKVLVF
UniProt Q99627, sequence (Q99627 whole entry, looked up): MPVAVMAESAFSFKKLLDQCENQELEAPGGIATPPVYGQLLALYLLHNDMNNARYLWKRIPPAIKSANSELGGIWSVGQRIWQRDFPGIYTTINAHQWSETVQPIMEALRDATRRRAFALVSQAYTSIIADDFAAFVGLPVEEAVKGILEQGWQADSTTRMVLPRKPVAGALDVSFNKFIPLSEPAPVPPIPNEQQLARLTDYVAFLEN

Target	log2 fold change
CNDP2 (UniProt Q96KP4)	0.018
CSNK1A1 (UniProt P48729)	0.024
CNTN4 (UniProt Q8IWV2)	-0.095
CRLF3 (UniProt Q8IUI8)	0.138
CDC123 (UniProt O75794)	0.003
CPT1A (UniProt P50416)	0.012
CERS2 (UniProt Q96G23)	-0.04
COQ7 (UniProt Q99807)	0.009
CELF2 isoform 3 (UniProt O95319)	0.05
COPS8 (UniProt Q99627)	0.107
CBX1 (UniProt P83916)	0.105
CDK5RAP3 isoform 4 (UniProt Q96JB5)	-0.033
CD53 (UniProt P19397)	0.103
CCNK isoform 4 (UniProt O75909)	0.157
COPS4 (UniProt Q9BT78)	-0.014
COASY isoform 2 (UniProt Q13057)	-0.063
CDKN2AIP (UniProt Q9NXV6)	-0.019
CDK6 (UniProt Q00534)	0.018

Target	log2 fold change
CHCHD1 (UniProt Q96BP2)	-0.087
CLUH (UniProt O75153)	0.02
CALCOCO2 isoform 4 (UniProt Q13137)	-0.002
COMT (UniProt P21964)	0
COPS3 (UniProt Q9UNS2)	-0.015
CHERP (UniProt Q8IWX8)	0.01
CPSF6 isoform 2 (UniProt Q16630)	0.004
CDK13 (UniProt Q14004)	-0.006
COMMD2 (UniProt Q86X83)	-0.012
CDC26 (UniProt Q8NHZ8)	-0.017
CLCN3 isoform 2 (UniProt P51790)	0.009
CAMKK2 (UniProt Q96RR4)	0.086
CHKA (UniProt P35790)	-0.011
CSTF3 (UniProt Q12996)	-0.022
CD55 isoform 7 (UniProt P08174)	0.02
CSNK2A1 (UniProt P68400)	-0.022
CIT isoform 4 (UniProt O14578)	0.026

The targets below were run with Cc1ccc(C(=O)N(CCCN)[C@@H](c2nc3cc(Cl)ccc3c(=O)n2Cc2ccccc2)C(C)C)cc1 [ispinesib] in the same assay as above.
Outline: as §1

Target	log2 fold change
CNDP2 (UniProt Q96KP4)	-0.099
CSNK1A1 (UniProt P48729)	-0.125
CNTN4 (UniProt Q8IWV2)	-0.046
CRLF3 (UniProt Q8IUI8)	-0.059
CDC123 (UniProt O75794)	0.013
CPT1A (UniProt P50416)	0.322
CERS2 (UniProt Q96G23)	-0.466 (active)
COQ7 (UniProt Q99807)	-0.181
CELF2 isoform 3 (UniProt O95319)	-0.066
COPS8 (UniProt Q99627)	0.05
CBX1 (UniProt P83916)	0.04
CDK5RAP3 isoform 4 (UniProt Q96JB5)	-0.036
CD53 (UniProt P19397)	0.023
CCNK isoform 4 (UniProt O75909)	0.03
COPS4 (UniProt Q9BT78)	0.086
COASY isoform 2 (UniProt Q13057)	-0.057
CDKN2AIP (UniProt Q9NXV6)	0.048
CDK6 (UniProt Q00534)	0.024

Target	log2 fold change
CHCHD1 (UniProt Q96BP2)	0.06
CLUH (UniProt O75153)	0.043
CALCOCO2 isoform 4 (UniProt Q13137)	-0.262
COMT (UniProt P21964)	0.235 (active)
COPS3 (UniProt Q9UNS2)	0.024
CHERP (UniProt Q8IWX8)	-0.004
CPSF6 isoform 2 (UniProt Q16630)	0.11
CDK13 (UniProt Q14004)	0.063
COMMD2 (UniProt Q86X83)	0.014
CDC26 (UniProt Q8NHZ8)	0.406
CLCN3 isoform 2 (UniProt P51790)	-0.25
CAMKK2 (UniProt Q96RR4)	-0.204
CHKA (UniProt P35790)	0.048
CSTF3 (UniProt Q12996)	0.082
CD55 isoform 7 (UniProt P08174)	0.132
CSNK2A1 (UniProt P68400)	0.029
CIT isoform 4 (UniProt O14578)	0.072
